Granule exo inh – blocks lytic granule exocytosis; TALL-104 LAMP-1 surface exposure, flow cytometry; cells stimulated with thapsigargin and PMA; inhibition, % at 10 µM; actives 0.66% (n = 360,000);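 active = inhibition above about 55%, limit read from the data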
GASC-1 inh – inhibitors of human GASC-1 (JMJD2C) demethylase; inhibition, % at 2.35 µM; AID 2099; actives 0.069% (n = 330,000); Q9H3R0; GST-JMJD2C(1-420) H3K9me3 demethylation, DELFIA europium;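 active = more than half of a compound's replicate wells show inhibition beyond 50%, single wells judged on their own value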;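 note: signal counts dimethyl H3K9 product captured on neutravidin plate; 0% = median of DMSO wells and 100% = 0.3 times that DMSO median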
Target sequence (Q9H3R0 1-420 limits assumed): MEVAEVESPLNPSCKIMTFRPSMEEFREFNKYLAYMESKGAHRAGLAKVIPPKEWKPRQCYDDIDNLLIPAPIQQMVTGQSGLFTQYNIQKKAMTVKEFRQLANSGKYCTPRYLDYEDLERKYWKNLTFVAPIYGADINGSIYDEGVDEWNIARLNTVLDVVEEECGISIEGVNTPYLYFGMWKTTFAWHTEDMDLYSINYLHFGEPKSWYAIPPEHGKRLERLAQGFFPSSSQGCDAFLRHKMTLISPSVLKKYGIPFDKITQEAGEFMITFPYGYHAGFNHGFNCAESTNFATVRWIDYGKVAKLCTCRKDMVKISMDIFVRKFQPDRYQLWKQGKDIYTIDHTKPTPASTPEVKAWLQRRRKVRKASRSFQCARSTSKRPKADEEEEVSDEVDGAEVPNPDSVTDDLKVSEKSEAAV
MIN6 prolif – induces beta-cell replication in MIN6 cells; proliferation, % at 10 µM; MIN6 cells proliferation, ATPlite luminescence, 48 h; cells starved in 0.2% serum; 100% = growth in 10% serum; actives 0.29% (n = 330,000);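 active = compounds whose signal lies at least 3.5 SD above the mean of all wells on their plate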;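 note: 0% = DMSO-treated cells in low-serum medium and 100% = 10% serum control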
SMARCA2 act – SMARCA2 function activation, primary screen; activation, % at 9.1 µM; actives 1% (n = 370,000); MG213 cells, MMTV-luciferase reporter, dexamethasone, overnight; AID 652017; in the data active = activation above about 7.8%;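 note: 0% = vehicle wells and 100% = reference activator wells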
ALR inh – blocks human ALR sulfhydryl oxidase activity | purified ALR, DTT oxidation, H2O2 HRP-luminol luminescence | inhibition, % (concentration not given with the values) | actives 3.8% (n = 290,000);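 active = mean replicate inhibition above about 79%, with every replicate also reaching it, limit read from the data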
Target sequence (P55789 whole entry, looked up): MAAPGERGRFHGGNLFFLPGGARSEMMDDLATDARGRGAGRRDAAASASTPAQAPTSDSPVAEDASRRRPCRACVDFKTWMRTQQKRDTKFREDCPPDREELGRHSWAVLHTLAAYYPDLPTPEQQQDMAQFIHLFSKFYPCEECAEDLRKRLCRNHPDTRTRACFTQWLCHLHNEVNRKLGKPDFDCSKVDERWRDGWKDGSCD
M18AAP inhibitor – PfM18AAP enzyme inhibition; recombinant PfM18AAP, H-Glu-NHMec fluorogenic cleavage; inhibition, % at 7.35 µM; actives 1.2% (n = 290,000);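 active = inhibition above the campaign mean inhibition over all tested compounds plus 3 SD, cut at about 28% in these data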;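 note: 0% = plate median of test compound wells and 100% = 2 mM ZnCl2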
The depositor's hits bear a star; x = not tested or not shown; ! = not confirmed by another sample. Rows were chosen to be rich in hits. Some 5.4% of all compounds tested hit in one or more screens of this group.

SMILES | Granule exo inh | GASC-1 inh | MIN6 prolif | SMARCA2 act | ALR inh | M18AAP inhibitor
CCOc1ccc(N/C(SCc2cccc([N+](=O)[O-])c2)=C(/C#N)C(N)=O)cc1 | -3 | 6 | -4 | 2 | 99* | 5
COC(=O)C[C@@H]1CC[C@@H]2[C@@H](COc3ccc(NC(=O)c4ccc(F)cc4)cc3C(=O)N2C)O1 | x | x | x | -4 | x | x
O=C(Nc1ccc(N2CCN(C(=O)c3ccccc3)CC2)cc1)c1ccc([N+](=O)[O-])o1 | 5 | 2 | x | -5 | x | -1
CC(C)c1ccc(NC2CCCN(C(=O)CCc3cnn(C)c3)C2)cc1 (configuration not stated) | 2 | 1 | -2 | 2 | 98* | 3
CCc1c(C)[nH]n(-c2nc(-c3cccc([N+](=O)[O-])c3)cs2)c1=O | 0 | -1 | -2 | 8 | 24 | 11
COc1cccc(-c2nc(CS(=O)(=O)CC(=O)NC3CCCC3)c(C)o2)c1 | -2 | 16 | -3 | -2 | 98* | -1
S=c1nccc(-c2cccs2)[nH]1 | 1 | 15 | -3 | -3 | 99* | 29*
Cc1ccc(S(=O)(=O)N2CCOCC2)cc1NC(=O)CN1CCN(C)CC1 | 5 | -5 | 4 | 1 | -3 | x
Nc1nc(-c2ccc(C(=O)O)cc2)cs1 | -1 | -2 | 3 | -3 | -6 | 3
CCn1c(SCC(=O)Nc2nccs2)nnc1C1CC1 | -4 | -4 | -2 | -1 | 1 | -2
Cc1ccc(N/N=C/c2ccncc2)cc1 | -1 | -8 | 1 | 3 | 99* | 7
CCc1ccccc1NC(=O)CNCC(=O)Nc1ccccc1CC | -2 | -19 | -3 | 0 | x | 8
COc1ccc(N2CCN(C(CNC(=O)C(=O)NCCCO)c3ccco3)CC2)cc1 (configuration not stated) | -21 | 2 | 2 | 1 | 86* | 6
COC(=O)C[C@@H]1CC[C@H]2[C@H](COc3ccc(NC(=O)Nc4ccc(C#N)cc4)cc3C(=O)N2C)O1 | x | x | x | -6 | x | x
COC(=O)C1=C(O)/C(=C\c2ccc(OCC(=O)Nc3ccccc3OC)cc2)N=C1C | 6 | -23 | 2 | -2 | 4 | 7
COc1cccc(CNc2nccs2)c1O | 1 | 5 | -1 | 1 | 88* | -13
COc1ccc(NC(=O)CSc2nc(O)cc(=O)n2C)cc1 | 2 | 9 | 4 | -1 | 99* | 11
COc1ccccc1NCCC(=O)OCC(=O)NCc1ccco1 | -2 | 2 | 1 | 1 | 99* | 5
CC(C)c1ccc(/C=c2\sc3nc(-c4ccncc4)nn3c2=O)cc1 | 2 | 18 | -3 | -1 | 87* | -17
COC(=O)c1ccccc1N/C=C1\CCc2c(c(C)nn2-c2ccccn2)C1=O | 65* | 9 | -2 | 2 | -6 | 20
Cc1ccc(NC2CCCN(C(=O)c3cn(C)c4ccccc34)C2)cc1C (configuration not stated) | 9 | 0 | 1 | -2 | 92* | -4
CCOC(=O)C1C(C(=O)OCC)C2C(=O)C3C(C(=O)OCC)C(C(=O)OCC)C3C(=O)C12 (configuration not stated) | -2 | x | x | 0 | x | x
CS(=O)(=O)c1ccc(C(=O)Nc2cccc(-c3nc4ccccc4[nH]3)c2)cc1 | 7 | -46 | -2 | 5 | 99* | 0
CCOC(=O)c1cc2sc(C)cc2n1CC(=O)N1CCN(C(=O)c2ccco2)CC1 | 7 | 16 | -1 | -2 | 99* | 10
COc1cccc(-c2nc(CS(=O)(=O)CC(=O)NC3CCCc4ccccc43)c(C)o2)c1 (configuration not stated) | -1 | 0 | -4 | -1 | 89* | -2
SMILES | Granule exo inh | GASC-1 inh | MIN6 prolif | SMARCA2 act | ALR inh | M18AAP inhibitor
COc1ccc(C(=O)n2cc(C(=O)c3cc(C)ccc3O)cn2)cc1 | -8 | -5 | 0 | -1 | 98* | 12
O=C(O)c1cc([N+](=O)[O-])c(Sc2nc3ccccc3[nH]2)c([N+](=O)[O-])c1 | -10 | 9 | -1 | 2 | 85* | -109
CC(C)c1nnc(NC(=O)CSc2nnc(-c3ccco3)o2)s1 | -4 | 3 | -3 | 6 | -5 | 11
COc1cccc(NC(=O)CSc2nc3c(sc4ccccc43)c(=O)n2CCN(C)C)c1 | 55 | 11 | -2 | -3 | 100* | 5
O=C(CSc1nc(O)cc(=O)[nH]1)N1CCCc2ccccc21 | -2 | 29 | 2 | -2 | 99* | 4
C/C(=N/NC(=O)CSc1nnc(SCc2ccc(C)cc2)s1)c1cccc(O)c1 | x | x | x | -11 | x | x
CC1CN(C(=O)C(C)N2CCN(c3cccc(Cl)c3)CC2)CC(C)O1 (configuration not stated) | 1 | -4 | 1 | 1 | 88* | -1
COc1ccccc1NC(=O)c1cc2c(CO)cnc(C)c2oc1=Nc1ccccc1 | 81* | 17 | -6 | -4 | -1 | -6
COC(=O)C[C@H]1CC[C@H]2[C@H](COc3ccc(NC(=O)c4cccs4)cc3C(=O)N2C)O1 | x | x | x | -3 | x | x
O=C(NCc1ccccc1)[C@@H]1CCCN1C(=O)[C@H]1CCCN1C(=O)c1ccc(Cl)cc1 | x | x | x | -4 | x | x
Cc1nn(C)c(N)c1C(O)(c1nccn1C)C(F)(F)F (configuration not stated) | 0 | 81* | 2 | 1 | -12 | 1
NNC(=O)c1sc(-c2ccc(Cl)cc2)cc1N | -1 | 5 | -2 | 2 | 98* | 8
O=C(N1CCOCC1)N1CC[C@H]2[C@H](CCCN2Cc2cc(F)cc(F)c2)C1 | x | x | x | 2 | x | x
O=C(/C(=N/O)c1ccccc1)c1ccccc1 | -1 | x | x | 4 | x | x
N[C@H](C(=O)N1CCC[C@@H]1C(=O)N1CCC2CCN(S(=O)(=O)c3ccccc3)CC21)c1ccccc1 (some centres not stated) | x | x | x | -3 | x | x
CCCCNC(=O)C1(C(C)=O)CC(C(=O)OCC)=NO1 (configuration not stated) | x | x | x | -3 | x | x
CCOC(=O)c1c(-c2ccco2)csc1N | 0 | -5 | -2 | 0 | -6 | 21
Cc1cccc(-c2nnc(SCc3cccc4ccccc34)n2-c2ccc(Cl)cc2)c1 | x | x | x | -7 | x | x
COCCN1Cc2cccc(C(=O)NCc3ccccn3)c2C1=O | 4 | 1 | 1 | 1 | -14 | -11
Cc1nc(Cl)cc(N/N=C/c2ccc(O)cc2O)n1 | 3 | 7 | -1 | 1 | 57 | 31*
O=C(CC12CC3CC(CC(C3)C1)C2)NCO | -2 | -7 | 0 | 2 | 0 | 4
CCOc1ccc(/C=C2/SC(=O)NC2=S)cc1 | -8 | -17 | 0 | 4 | 11 | 18
